Measurements published in PubChem BioAssay AID463173 (ICCB-Longwood Screening Facility, Harvard Medical School, 2010).
About 4,300 (8.3%) of roughly 52,000 compounds were called active. The list comes from a sample in which actives are over-represented; it also holds similar structures and randomly drawn compounds. A number with no mark means an inactive call. Rule as the data show it: active = survival mostly below about 52% (no sharp cut-off); inactive = mostly above about 56%.

These compounds were tested on DeltatarO mutant (assay: S. aureus survival, RN4220 and DeltatarO strains – OD600, teichoic acid synthesis inhibitors, primary screen (AID 463173)). Details: S. aureus RN4220 wild type/DeltatarO growth, OD600, 18 h, active compounds read low, screened at 18.75 µg/mL (by protocol).

How did the survival turn out when Clc1ccc2c(c1)NC(c1ccncc1)=NC(c1cccs1)=N2 was run?
The survival was 76%.

O=C(CC1Sc2ccc(C(F)(F)F)cc2NC1=O)Nc1ccc(Cl)c(C(F)(F)F)c1 (centres undefined) was tested. Which survival did it give?
The survival was 22% (active).

How did the survival turn out when Cc1cc(C)cc(NC(=O)c2cc3c(=O)n(Cc4ccco4)ccc3nc2C)c1 was run?
Its survival is 73%.

With CC(=O)c1ccc(NC(=O)c2cc(-c3ccc4c(c3)OCO4)on2)cc1 as the compound, how does the survival read?
The survival was 67%.

Which survival does the source give for C#CCOc1ccc(C2C3=C(CCCC3=O)N(CCC(=O)O)C3=C2C(=O)CCC3)cc1 here?
The survival was 70%.

For Cc1ccc(NC(=O)/C(C#N)=C/c2cc(C)n(-c3ccc(F)cc3)c2C)cc1C, which survival is on record?
Its survival is 65%.

Which survival does the source give for Cc1ccc(CCNC(=O)C(CC(C)C)NS(=O)(=O)c2ccc3c(c2)oc(=O)n3C)cc1 (centres undefined) here?
The survival was 93%.

How did the survival turn out when Cc1cccc(N2CCN(S(=O)(=O)c3ccc4c(c3)C(C(C)C)C(=O)N4)CC2)c1C (centres undefined) was run?
The survival was 55%.

With CCOC(=O)c1c(NC(=O)c2cc(-c3cccc(Cl)c3)on2)sc(C(C)=O)c1C as the compound, how does the survival read?
The survival was 56%.

How did the survival turn out when CCN(CC)C(=O)C1=CC(c2ccc3c(c2)OCO3)=NS(=O)(=O)N1C was run?
Its survival is 86%.

How did the survival turn out when Cn1c(=O)c(=O)n(C)c2cc(N3CCOCC3)c(NS(=O)(=O)c3ccc(F)c(Cl)c3)cc21 was run?
Its survival is 67%.

With COC(=O)COc1ccc2oc(-c3ccc(OC)cc3)cc(=O)c2c1 as the compound, how does the survival read?
The survival was 36% (active).

Which survival does the source give for CC(C)c1ccc(C2N3CC4(C)CN2CC(c2ccccc2)(C3)C4=O)cc1 (centres undefined) here?
The survival was 80%.

Which survival does the source give for COc1cccc2c1Oc1ncccc1N(C(=O)Nc1ccc(F)c(Cl)c1)C2 here?
The survival was 135%.

For CCOC(=O)c1c(NC(=O)C2c3ccccc3Oc3ccccc32)sc(C)c1C, which survival is on record?
Its survival is 12% (active).

With CCOC(=O)c1ccccc1NC(=O)CN1CCCN(Cc2cc(C)ccc2C)S1(=O)=O as the compound, how does the survival read?
Its survival is 126%.

For COCCOC(=O)c1c(-c2ccccc2)c(-c2ccccc2)nn(C)c1=O, which survival is on record?
Its survival is 65%.

How did the survival turn out when COc1ccccc1N1CCN(C(=O)c2cc(-c3ccc(F)cc3)on2)CC1 was run?
Its survival is 46%.

How did the survival turn out when COc1ccc(CNC(=O)C(C)n2ccc3cc(S(=O)(=O)N4CCCC4)ccc32)cc1OC (centres undefined) was run?
The survival was 85%.

How did the survival turn out when CCc1nnc(NC(=O)c2c(O)c3ccccc3n(C)c2=O)s1 was run?
The survival was -1% (active).

Which survival does the source give for CCC(=O)N(c1nnc(-c2cc(OC)c(OC)c(OC)c2)s1)C1CCCC1 here?
Its survival is 65%.

COc1ccccc1-c1nnc(C2CCN(C(=O)c3cccc(Cl)c3)CC2)o1 was tested. Which survival did it give?
Its survival is 88%.

For O=C(NCCc1ccccc1)c1ccc(CSc2nc3ccncc3n2Cc2ccccc2)cc1, which survival is on record?
Its survival is 73%.

Which survival does the source give for CN(C)S(=O)(=O)c1ccc(C(=O)NCCSc2c(-c3ccc(Cl)cc3)[nH]c3ccccc23)cc1 here?
Its survival is 67%.

For Cc1cccc(C)c1NC(=O)c1nc(S(C)(=O)=O)ncc1N(Cc1ccc(C(C)(C)C)cc1)Cc1ccco1, which survival is on record?
The survival was 49%.

With COc1ccc(CCNC(=O)CCCCn2c(=O)c3ccccc3n(Cc3cc(C)ccc3C)c2=O)cc1OC as the compound, how does the survival read?
Its survival is 108%.

With CC(=O)c1cccc(NC(=O)c2oc3c(c2C)-c2nn(Cc4ccc(Cl)cc4)cc2CC3)c1 as the compound, how does the survival read?
The survival was 64%.

Which survival does the source give for CCc1nnc(NC(=O)CSc2nc3c([nH]c4ccccc43)c(=O)n2-c2ccc(F)cc2)s1 here?
Its survival is 84%.

With CCC1CN(C(=O)Nc2cccc3c2CCCC3)c2cc(Cl)ccc2O1 (centres undefined) as the compound, how does the survival read?
The survival was 44% (active).

Which survival does the source give for Cc1ccc(C)c(NC(=O)C(C)n2c(=O)cc(C(F)(F)F)c3c(C)nn(C)c32)c1 (centres undefined) here?
Its survival is 89%.

How did the survival turn out when COc1ccccc1NC(=O)N1CC=C(c2c[nH]c3ccccc23)CC1 was run?
Its survival is 42% (active).

With CCCOc1cccc(C2c3c(oc4cc(C)c(C)cc4c3=O)C(=O)N2CCCN2CCOCC2)c1 (centres undefined) as the compound, how does the survival read?
Its survival is 64%.

With CCCCC(=O)Nc1ccc(C(=O)OCc2cc(=O)n3ccsc3n2)cc1 as the compound, how does the survival read?
The survival was 75%.

For O=C(CCCSc1nc(-c2ccco2)cc(C(F)(F)F)n1)Nn1cnnc1, which survival is on record?
Its survival is 72%.

How did the survival turn out when CCOc1ccc(NC(=O)N(Cc2cn(CC)c3ccccc23)C2CCCCCC2)cc1 was run?
Its survival is -12% (active).

CC1CCN(C(=O)Cn2c(SCC(=O)NC(C)(C)C)nc3ccccc32)CC1 was tested. Which survival did it give?
The survival was 92%.

Cc1ccccc1CS(=O)(=O)Cc1ccc(C(=O)NCCc2ccc(Cl)cc2)o1 was tested. Which survival did it give?
The survival was 76%.

Which survival does the source give for CCOc1ccc(-c2nc(-c3ccccc3)c(-c3ccccc3)[nH]2)cc1OCC here?
Its survival is 142%.

Which survival does the source give for Cc1ccccc1C(=O)Nc1cccc(OCc2cc(=O)n3cccc(C)c3n2)c1 here?
The survival was 77%.

With COc1ccccc1-c1noc(CCCC(=O)Nc2cc(C)ccc2C)n1 as the compound, how does the survival read?
The survival was 54%.

How did the survival turn out when Cc1ccc(-c2nc3ccccc3s2)cc1NC(=O)COc1ccccc1 was run?
The survival was 54%.

Which survival does the source give for CSc1ccc(CCNC(=O)c2ccc3c(c2)nc2n3CCCCC2)cc1 here?
The survival was 82%.

With COc1ccc(OC)c(CNC(=O)c2nn(C)c3c2CS(=O)(=O)c2ccccc2-3)c1 as the compound, how does the survival read?
The survival was 74%.

With CC1=C(c2ccc(C(C)C)cc2)S(=O)(=O)N=C1N1CCC(C(=O)NCc2ccccc2)CC1 as the compound, how does the survival read?
The survival was -1% (active).

How did the survival turn out when O=C(CN1C(=O)COc2ccc(S(=O)(=O)N3CCCCC3)cc21)NCCc1ccc(Cl)cc1 was run?
Its survival is 73%.

With CCOC(=O)c1cc2c(=O)n3ccccc3nc2n(CC2CCCO2)c1=NC(=O)c1cc(C)cc(C)c1 (centres undefined) as the compound, how does the survival read?
Its survival is 44% (active).

For Cc1nnc(NC(=O)CSc2nccn2Cc2ccc(Cl)cc2)s1, which survival is on record?
The survival was 112%.

For O=C(COc1ccc(F)cc1)Nc1ccc(Cl)c(-c2nc3ccccc3[nH]2)c1, which survival is on record?
The survival was 26% (active).

With COc1ccc(-c2nc(C)c(CCNC(=O)c3c(F)cccc3F)s2)cc1 as the compound, how does the survival read?
The survival was 84%.

Which survival does the source give for COc1cccc2cc(-c3nc(Nc4cccc(C)c4)sc3C)c(=O)oc12 here?
The survival was 98%.

With Cc1cc(C)cc(OCC(=O)N(Cc2ccc(Cl)cc2)C2CCS(=O)(=O)C2)c1 (centres undefined) as the compound, how does the survival read?
Its survival is 59%.

How did the survival turn out when CCOc1ccc(NC(=O)NCCN2CCN(c3cc(Cl)ccc3C)CC2)cc1 was run?
Its survival is 54%.

Which survival does the source give for O=C(CN1C(=O)CCn2nc(-c3ccccc3)cc21)NCc1ccc(Cl)cc1 here?
Its survival is 0% (active).

Which survival does the source give for CC(C)(C)c1ccc(NC(=O)CSc2nnc3scc(-c4ccccc4)n23)cc1 here?
Its survival is 41% (active).

How did the survival turn out when COc1ccc(OC)c(CNC(=O)c2cc(=O)[nH]c3ccc(S(=O)(=O)N4CCCCC4C)cc23)c1 (centres undefined) was run?
The survival was 6% (active).

With CC(=O)Nc1ccc(C2Sc3ccccc3NC3=C2C(=O)c2ccccc23)cc1 (centres undefined) as the compound, how does the survival read?
The survival was 116%.

How did the survival turn out when Cc1oc(C(=O)O)cc1CSC(C)C(=O)O (centres undefined) was run?
The survival was 88%.

Which survival does the source give for Cc1ccc(CO)cc1Nc1ncnc2onc(-c3ccc(F)cc3)c12 here?
The survival was 46% (active).

Cc1cc(OC(C)C(=O)N(Cc2ccco2)Cc2ccccc2F)cc(C)c1Cl (centres undefined) was tested. Which survival did it give?
Its survival is 81%.

Which survival does the source give for Cc1ccc(-n2nnc(-c3nc(-c4cccs4)no3)c2N)c(C)c1 here?
The survival was 101%.

How did the survival turn out when Cc1ccc(-n2nc3c(=O)n(CCCC(=O)NC(C)c4ccccc4)nc(C)c3c2C)cc1 (centres undefined) was run?
Its survival is 67%.

How did the survival turn out when Cc1cccc(OCCOCCn2c(-c3ccc(Cl)cc3)nc3ccccc3c2=O)c1C was run?
The survival was 60%.

CCc1ccccc1N(C)C(=O)c1cc2c(=O)oc3ccccc3c2s1 was tested. Which survival did it give?
The survival was 42%.

Which survival does the source give for COc1ccccc1CCNC(=O)C1CCN(c2nnc(C)c3c(C)n(-c4ccc(C)cc4)nc23)CC1 here?
The survival was 85%.

How did the survival turn out when COc1ccc(S(=O)(=O)Nc2ccc(-c3cn4c(C)csc4n3)cc2)cc1 was run?
Its survival is 94%.

How did the survival turn out when Cc1cc(N2CCCCC2)nc2ccc(NC(=O)c3ccc(F)cc3)cc12 was run?
The survival was 51%.

For COc1cc(NC(=O)C(Cc2ccccc2)NS(=O)(=O)c2cccs2)cc(OC)c1 (centres undefined), which survival is on record?
Its survival is 102%.

Which survival does the source give for COc1cc(OC)c(NC(=O)CCn2cccn2)cc1Cl here?
Its survival is 79%.

With COc1ccc(C(=O)Nc2ccccc2C(=O)Nc2ccccn2)cc1 as the compound, how does the survival read?
The survival was 94%.

With CCCN(CCC)CCCNC(=O)c1cn(CC)c2ccc(S(=O)(=O)N(C)C3CCCCC3)cc2c1=O as the compound, how does the survival read?
The survival was 94%.

For CCN(CC)CCCNC(=O)C(=O)Nc1ccc2nc3n(c(=O)c2c1)CCCCC3, which survival is on record?
The survival was 91%.

O=C(Nc1cccc(C(F)(F)F)c1)Nc1cccs1 was tested. Which survival did it give?
The survival was -3% (active).

How did the survival turn out when COc1ccc(-c2nc3nc(C)cc(Nc4ccc(C(C)=O)cc4)n3n2)cc1 was run?
The survival was 54%.

For CCOc1cc(CNCCSc2nnnn2C)cc(Cl)c1OCc1ccc(Cl)cc1, which survival is on record?
Its survival is 2% (active).

With COCCn1c(SCC(=O)c2c[nH]c3ccccc23)nc2cc(C(=O)NCC(C)C)ccc2c1=O as the compound, how does the survival read?
The survival was 100%.

With Cc1cc(C)nc(NS(=O)(=O)c2ccc(NC(=O)COc3ccc(Cl)cc3C)cc2)n1 as the compound, how does the survival read?
Its survival is 63%.

Which survival does the source give for Cc1ccc(N(C)C(=O)Cn2nc(Cc3ccncc3)c3ccccc3c2=O)cc1C here?
The survival was 84%.

With Cc1ccc(Cl)cc1NC(=O)C(C)n1nc(-c2ccccc2)ccc1=O (centres undefined) as the compound, how does the survival read?
The survival was 20% (active).

With COc1cc(Cl)c(C)cc1NC(=O)CCc1c(C)nc2c3cccnc3nn2c1C as the compound, how does the survival read?
Its survival is 87%.

How did the survival turn out when COc1ccc(S(=O)(=O)N2CCN(Cc3nc4ccc(C)cc4o3)CC2)cc1 was run?
The survival was 84%.

Which survival does the source give for CC1(C)CC(NC(=O)CCCC(=O)O)CC(C)(C)N1 here?
The survival was 81%.

How did the survival turn out when CCOc1ccc(OCC)c(S(=O)(=O)n2cnc3cc(C)c(C)cc32)c1 was run?
Its survival is 104%.

With COc1cc(C(=O)Nc2ccccc2-c2nc(-c3ccc(C)cc3)no2)cc(OC)c1OC as the compound, how does the survival read?
Its survival is 53%.

How did the survival turn out when Cc1ccccc1OCC(=O)Nc1ccc2[nH]c(=O)sc2c1 was run?
Its survival is 133%.

For COc1cccc(N2CCN(Cc3cc(=O)oc4cc(C)ccc34)CC2)c1, which survival is on record?
Its survival is 70%.

Which survival does the source give for Cc1cc(NC(=O)CSc2nc3c([nH]c4ccccc43)c(=O)n2-c2cccc(Cl)c2)no1 here?
Its survival is 73%.

CCN(C(=O)c1cc2c(=O)n(CC)c3ccccc3c2s1)c1cccc(C(F)(F)F)c1 was tested. Which survival did it give?
Its survival is 72%.

How did the survival turn out when CCOc1ccccc1NC(=O)Cn1nc2c3cc(F)ccc3n(Cc3cccc(C)c3)cc-2c1=O was run?
The survival was 72%.

With CCCC(=O)C1=C(c2ccc(C)cc2)N(C(=O)CCC)n2cnnc2S1 as the compound, how does the survival read?
The survival was 130%.
